Structures are written as SMILES. Inconclusive results are not listed. A call without a number means that no potency is given here. Calls of active or inactive are those of the source. Calls come from the whole dose curve; as a rule, active = well fitted activation curve with a large enough effect in the repeat runs; inconclusive = weak or mixed curves; inactive = flat fitted curve, though single readings scatter.

In PubChem BioAssay (Tox21) one finds Potency and cytotoxicity increase data, which are given here for 23 compounds.

This assay in a line: A CellTox Green Cytotoxicity Assay to monitor cytotoxicity in HEK293 cells - 40 hour (AID 1224871). Note: nearly all actives have a fitted effect of over 45% in size. Particulars: CellTox Green fluorescence; series mostly up to 76.8 µM. Put shortly: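 Tox21 screen in HEK293: membrane-impermeant cyanine dye fluoresces on binding dead-cell DNA; compound pinned 5 h post-seeding, plates held at 37 C, signal read repeatedly through 40 h.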
On to `CCCCCCC#CC(=O)OC`, for which the Potency entry was “inactive”.
Still for that read-out and setting: under `O=C(O)CCSCCC(=O)O` stands “inactive”.
Take `Cc1ccc(C(=O)c2ccc(CC(=O)O)n2C)cc1`: the Potency result was “inactive”.
On the same count and under the same terms, under `CCCCCCCCCCCCCCCCCCO` stands “inactive”.
The same measure, in the same setting: under `CCN(C=O)CC` stands “inactive”.
Take `COc1ccc2cc1Oc1cc3c(cc1OC)CC[N+](C)(C)[C@H]3Cc1ccc(cc1)Oc1c(OC)c(OC)cc3c1[C@@H](C2)[N+](C)(C)CC3`: the Potency entry is “inactive”.
Consider `Cc1ccc(C(=O)c2ccccc2)cc1`, for which the Potency entry is “inactive”.
In the case of `CC(C)C[C@@H](N)C(=O)O`, the cytotoxicity increase was -2.15% [at 15.8 µM] (inactive).
Take `O=C(O)CC(C(=O)O)S(=O)(=O)O` (stereo not drawn): the Potency result is “inactive”.
Still for that read-out and setting: then `CC1(C)OC[C@@H](COC(=O)CCc2ccc(OC[C@@H](O)CNCCNC(=O)N3CCOCC3)cc2)O1`, with “inactive”; and `CC(CC=O)CC(C)(C)C` (stereo not drawn), with “inactive”; and `NC(CCC(=O)O)C(=O)O` (stereo not drawn), with “inactive”.
Turning to `Clc1cc(Cl)cc(Cl)c1`, the Potency entry is “inactive”.
On to `CO/N=C(\C(=O)N[C@@H]1C(=O)N2C(C(=O)O)=C(CSc3nc(=O)c(O)nn3C)CS[C@H]12)c1csc(N)n1`, for which the Potency entry was “inactive”.
`CCCO[Si](OCCC)(OCCC)OCCC`: the Potency result was “inactive”.
Still for that read-out and setting: under `CCCCCCCCCCCCSC` stands “inactive”; under `CC(C)(C)c1ccc(-c2ccc(C(C)(C)C)cc2)cc1`, “inactive”; under `CC(=O)Nc1ccc(OCC(O)CNC(C)C)cc1` (stereo not drawn), “inactive”.
Still for that read-out and setting: under `CCCCOCCOC(=O)CCCCCCCCC(=O)OCCOCCCC` stands “inactive”; under `COc1cc(C)nc(-n2nc(C)cc2OC)n1`, “inactive”; under `O=[N+]([O-])c1ccc(/C=N\O)o1`, “inactive”.
Consider `[O-][n+]1cccc(CO)c1`, for which the Potency result is “inactive”.
On the same count and under the same terms, then `O=S(=O)(O)c1cccc2c(S(=O)(=O)O)cccc12`, with “inactive”.
